16 compounds from PubChem BioAssay (NCATS) can be followed below.

SMILES strings stand for the structures. Values joined by “and” are separate entries in the source; they are usually repeats but may differ in a detail not shown here. Equal values may be shown once. A number with no mark means an inactive call. Inconclusive results are not listed. Active and inactive are the calls of the source. Calls come from the whole dose curve; as a rule, active = well fitted curve in the direction sought with a large enough effect; inconclusive = small, poorly fitted or top-dose-only effect, or another doubt; inactive = no such curve, though single readings can be large; an effect the other way counts as inactive or inconclusive.

A short description of test [1]: Primary qHTS for inhibitors of nuclear receptor binding SET domain protein 2 (NSD2) in an RCH-ACV wild type WT cells (2C) (AID 1645877). Note: nearly all actives have a fitted effect of over 70% in size. Note: potency is the fitted concentration of half-maximal effect.
Test [2] concerns the target Glutathione peroxidase 1 (Homo sapiens) (UniProt P07203). Put plainly: Primary qHTS Assay for Inhibitors of Recombinant Selenoprotein Glutathione Peroxidase 1 (GPX1) (AID 1845191). Note: nearly all actives have a fitted effect of over 65% in size. In a few lines: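 GR-coupled readout: NADPH consumption tracked by fluorescence, ex 340/em 450 nm, at t=0 and after 15 min at RT. Final mix 10 nM GPX1, 1 mM GSH, 0.5 mM CHP, 0.5 mM NADPH, 100 nM GR, 0.01% BSA, following 30 min enzyme–compound preincubation.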

The target of test [3] is Phospholipid hydroperoxide glutathione peroxidase GPX4 (Homo sapiens) (UniProt P36969). Put plainly: Primary qHTS Assay for Inhibitors of Recombinant Selenoprotein Glutathione Peroxidase 4 (GPX4) (AID 1845192). Note: nearly all actives have a fitted effect of over 65% in size. In a few lines: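 Steps: GPX4 plus compound, 30 min RT; add GR/GSH/NADPH master mix; start with cumene hydroperoxide; read 340/450 nm fluorescence at 0 and 15 min. Finals were 200 nM GPX4, 1 mM GSH, 0.5 mM CHP, 0.5 mM NADPH, 100 nM GR.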
A general note: Quantitative high-throughput screening tests each substance at several concentrations.

Test [4] deals with Luciferin 4-monooxygenase (Photinus pyralis) (UniProt P08659). Put plainly: Primary firefly luciferase (FLuc) qHTS assay for identification of artifact compounds. (AID 1845220). Note: nearly all actives have a fitted effect of over 60% in size. The procedure, abridged: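 Titrated compounds were incubated 15 min at RT, protected from light, with luciferin and ATP at 10 uM; reaction started with 10 nM FLuc, luminescence imaged at 5 min, and concentration-response fitted by Hill equation.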

Test [5] can be described thus: Primary fluorescence-based thiol-reactive (MSTI) qHTS assay for identification of artifact compounds. (AID 1845221). Note: nearly all actives have a fitted effect of over 65% in size. Note: potency is the fitted concentration of half-maximal effect. In a few lines:
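MSTI probe at 4 uM final in 2% DMSO/PBS pH 7.4; compounds, 1 h at room temperature in dark. Fluorescence Ex/Em 525/598 nm, normalised to Acetyl-MSTI and MSTI, fitted to 4-parameter Hill.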

Test [6] concerns Nanoluciferase (engineered Oplophorus gracilirostris luciferase). Put plainly: Primary Nanoluciferase (NLuc) qHTS assay for identification of artifact compounds. (AID 1845222).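 Note: NLuc secreted into diluted conditioned medium of S16 cells; series mostly up to about 54 µM.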 In a few lines:
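qHTS format, against NLuc in S16 cell-conditioned medium. Nano-Glo substrate 1:100 was added after 15 min at room temperature. Luminescence was taken after a further 5 min.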

A short description of test [7]: Primary redox qHTS assay for identification of artifact compounds. (AID 1845223). In a few lines: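 Redox-cycling detection via DTT (250 uM final) oxidation coupled to Amplex Red (25 uM)/HRP (250 mU/mL) in HBSS. 15 min preincubation plus 30 min after DTT, room temperature. Ex/Em 525/598 nm; 4-parameter Hill fit against DMSO and 10 uM DA3003.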

Sequence of Glutathione peroxidase 1 (Homo sapiens) (P07203 whole entry, looked up): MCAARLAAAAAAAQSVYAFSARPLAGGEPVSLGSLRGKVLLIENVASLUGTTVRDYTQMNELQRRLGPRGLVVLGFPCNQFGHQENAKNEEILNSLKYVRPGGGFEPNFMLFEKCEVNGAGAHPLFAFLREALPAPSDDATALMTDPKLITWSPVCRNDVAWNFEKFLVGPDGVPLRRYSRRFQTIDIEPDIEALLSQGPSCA
Sequence of Phospholipid hydroperoxide glutathione peroxidase GPX4 (Homo sapiens) (P36969 whole entry, looked up): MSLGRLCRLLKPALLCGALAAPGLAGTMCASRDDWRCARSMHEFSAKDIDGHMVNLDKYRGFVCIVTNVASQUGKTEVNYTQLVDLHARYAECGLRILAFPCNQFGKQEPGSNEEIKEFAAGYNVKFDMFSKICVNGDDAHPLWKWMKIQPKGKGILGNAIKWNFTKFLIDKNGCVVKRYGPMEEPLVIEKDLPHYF

Take `C=C[C@H]1[C@H](O[C@@H]2O[C@H](CO)[C@@H](O)[C@H](O)[C@H]2O)OC=C(C(=O)OC)[C@H]1CC(=O)O`: the Potency result in test [1], in test [2], in test [3], in test [4], in test [5] and in test [6] was “inactive” throughout. For the same compound, the Potency entry in test [7] was “inactive”.

`O=C(Nc1ccccc1)N1CCN(Cc2ccc3ccccc3n2)CC1`: the Potency result in test [1], in test [2], in test [3], in test [4], in test [5] and in test [6] was “inactive” each time. Also, in test [7], the Potency entry was “inactive”.

On to `CC(C)(C)OC(=O)N1CCC(OCc2nc(-c3ccncc3)no2)CC1`, for which the Potency result in test [1], in test [2], in test [3], in test [4], in test [5] and in test [6] was “inactive” throughout. Further, the Potency result in test [7] was “inactive”.

`CC1(C)C2CC(OC3OC(COC4OCC(O)(CO)C4O)C(O)C(O)C3O)C1(C)CC2O` (configuration not stated): the Potency entry in test [1], in test [2], in test [3], in test [4], in test [5] and in test [6] was “inactive” in each case. Besides, the Potency result in test [7] is “inactive”.

Consider `COc1cc([C@H]2c3cc(O)c(OC)cc3C[C@@H](CO[C@@H]3O[C@H](CO)[C@@H](O)[C@H](O)[C@H]3O)[C@@H]2CO)ccc1O`, for which the Potency result in test [1], in test [2], in test [3], in test [4], in test [6] and in test [7] was “inactive” in each case. Also, the Potency in test [5] is 8.22 µM (active).

In the case of `Cc1cc(Nc2cc(N3CCN(C)CC3)nc(/C=C/c3ccccc3)n2)n[nH]1`, the Potency in test [1] was 649 nM (active) and 742 nM (active). In addition, the Potency result in test [2], in test [3], in test [4], in test [5], in test [6] and in test [7] was “inactive” throughout.

Turning to `COc1cc2c(cc1O)[C@H](c1ccc(O[C@@H]3O[C@H](CO)[C@@H](O)[C@H](O)[C@H]3O)c(OC)c1)[C@@H](CO)[C@](O)(CO)C2`, the Potency result in test [1], in test [2], in test [3], in test [4], in test [6] and in test [7] was “inactive” in each case. For the same compound, in test [5], the Potency is 5.19 µM (active).

In the case of `CC(=O)c1c(O)cc(O[C@@H]2O[C@H](CO)[C@@H](O)[C@H](O)[C@H]2O)cc1O`, the Potency result in test [1], in test [2], in test [3], in test [4], in test [6] and in test [7] was “inactive” in each case. For the same compound, the Potency in test [5] is 4.14 µM (active).

`COc1ccc(-c2ccc(-c3cn(C(=O)N4CCCCC4c4ccccc4)nn3)cc2)cc1` (configuration not stated): the Potency entry in test [1], in test [2], in test [3], in test [4], in test [5] and in test [6] was “inactive” throughout. For the same compound, the Potency entry in test [7] was “inactive”.

On to `C=C1[C@H](OC(C)=O)[C@H]2[C@@H](OC(C)=O)[C@](C)(OC(C)=O)C[C@]2(OC(C)=O)C(=O)[C@H](C)/C=C/C(C)(C)C(=O)[C@H](OC(=O)C(C)CC)[C@H]1OC(C)=O` (some centres not stated), for which the Potency entry in test [1], in test [2], in test [3], in test [4], in test [5] and in test [6] was “inactive” throughout. Moreover, in test [7], the Potency result was “inactive”.

On to `COc1c2ccoc2cc2oc(CO[C@@H]3O[C@H](CO)[C@@H](O)[C@H](O)[C@H]3O)cc(=O)c12`, for which the Potency result in test [1], in test [2], in test [3], in test [4], in test [5] and in test [6] was “inactive” in each case. Moreover, the Potency entry in test [7] was “inactive”.

Turning to `C=C(CO[C@@H]1O[C@H](CO[C@@H]2OC[C@](O)(CO)[C@H]2O)[C@@H](O)[C@H](O)[C@H]1O)C1Cc2cc(C(C)=O)ccc2O1` (some centres not stated), the Potency result in test [1], in test [2], in test [3], in test [4], in test [6] and in test [7] was “inactive” each time. In addition, in test [5], the Potency is 5.19 µM (active).

Consider `COc1c2c(c(C)c3c1C(=O)OC3)OC1(C)CC(O)C34OC(OC)(OC3(C)C)C(O)CC4(C)C1C2` (configuration not stated), for which the Potency result in test [1], in test [2], in test [3], in test [4], in test [5] and in test [6] was “inactive” each time. In addition, the Potency result in test [7] was “inactive”.

As for `CC1CCC2(C(=O)O)CCC3(C)C(=CCC4C5(C)CCC(O)C(C)(CO)C5CCC43C)C2C1(C)O` (configuration not stated), the Potency result in test [1], in test [2], in test [3], in test [4], in test [5] and in test [6] was “inactive” throughout. Besides, the Potency result in test [7] is “inactive”.

As for `CCCn1c(=O)c2[nH]c(-c3ccc(OCC(=O)O)cc3)nc2n(CCC)c1=O`, the Potency result in test [1], in test [2], in test [3], in test [4], in test [5] and in test [6] was “inactive” each time. In test [7], the Potency result was “inactive”.

For the compound `C[C@H](C/C=C/C(C)(C)O)[C@H]1CC[C@@]2(C)[C@@H]3[C@@H](O[C@@H]4O[C@H](CO)[C@@H](O)[C@H](O)[C@H]4O)C=C4C(CC[C@H](O)C4(C)C)[C@]3(C=O)CC[C@]12C` (some centres not stated), the Potency entry in test [1], in test [2], in test [3], in test [4], in test [5] and in test [6] was “inactive” throughout. The Potency result in test [7] is “inactive”.
